According to the supplement of paper PMC9950053:
Structures can show the parent of a compound that is named as a salt.

These compounds were tested on Danio rerio larvae (5 dpf) (assay: combined upward orientation toward moving lines (periods 7-14) minus DMSO control (percentage points); higher = more orientation with moving lines than DMSO larvae). Conditions: 10 µM; exposure time: 3 h pre-incubation + 3 h imaging.
Experimental: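 Wild-type 5 dpf zebrafish larvae (n=48 per drug, 96-well plates, 28.5 °C) were exposed to Tocris FDA-approved library compounds at 10 µM (0.1% DMSO) for 3 h before and 3 h during imaging. Images were taken every 6 s during visual (moving coloured lines) and acoustic stimuli, and larvae were tracked with the DeepLabCut-based Z-LaP Tracker. Each behavioural measure is the treated-group mean minus the DMSO vehicle control mean (n=844), in percentage points. This mapping covers compounds with 4-character plate codes.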
CC(C)C(=O)Nc1ccc([N+](=O)[O-])c(C(F)(F)F)c1 [Flutamide] was tested, and the “combined upward orientation toward moving lines” value was -15.3. In the case of CC(C)CN(C[C@@H](O)[C@H](Cc1ccccc1)NC(=O)O[C@H]1CO[C@H]2OCC[C@H]21)S(=O)(=O)c1ccc(N)cc1 [Darunavir], the “combined upward orientation toward moving lines” value is reported as 0.247. CC(=O)O[C@]1(C(C)=O)CC[C@H]2[C@@H]3C=C(C)C4=CC(=O)CC[C@]4(C)[C@H]3CC[C@@]21C [Megestrol Acetate] was tested, and the “combined upward orientation toward moving lines” value was -1.8. CS(=O)(=O)CCNCc1ccc(-c2ccc3ncnc(Nc4ccc(OCc5cccc(F)c5)c(Cl)c4)c3c2)o1 [Lapatinib] was tested, and the “combined upward orientation toward moving lines” value was 1.75. CC[C@H](C)C(=O)O[C@H]1C[C@@H](C)C=C2C=C[C@H](C)[C@H](CC[C@@H]3C[C@@H](O)CC(=O)O3)[C@H]21 [Lovastatin] was tested, and the “combined upward orientation toward moving lines” value was -3.5. In the case of O=C(NCC1CCCCN1)c1cc(OCC(F)(F)F)ccc1OCC(F)(F)F (stereo not given) [Flecainide acetate], the “combined upward orientation toward moving lines” value is reported as -3.7. In the case of Cc1cccc(C)c1OCC(C)N (stereo not given) [Mexiletine hydrochloride], the “combined upward orientation toward moving lines” value is reported as -1.93. For CCc1c2c(nc3ccc(OC(=O)N4CCC(N5CCCCC5)CC4)cc13)-c1cc3c(c(=O)n1C2)COC(=O)[C@]3(O)CC, the “combined upward orientation toward moving lines” value was -3.82. CC(=O)NC[C@H]1CN(c2ccc(N3CCOCC3)c(F)c2)C(=O)O1 [Linezolid] was tested, and the “combined upward orientation toward moving lines” value was 0.95. Nc1nc(F)nc2c1ncn2[C@@H]1O[C@H](CO)[C@@H](O)[C@@H]1O [Fludarabine] was tested, and the “combined upward orientation toward moving lines” value was -6.81. With CC(c1cc2ccccc2s1)N(O)C(N)=O (stereo not given) [Zileuton] the “combined upward orientation toward moving lines” value was -7.03. In the case of C[C@@H](O[C@H]1OCCN(Cc2n[nH]c(=O)[nH]2)[C@H]1c1ccc(F)cc1)c1cc(C(F)(F)F)cc(C(F)(F)F)c1 [Aprepitant], the “combined upward orientation toward moving lines” value is reported as 4.05. With N[C@@H]1[C@H]2CN(c3nc4c(cc3F)c(=O)c(C(=O)O)cn4-c3ccc(F)cc3F)C[C@@H]12 [Trovafloxacin mesylate] the “combined upward orientation toward moving lines” value was -3.7. With CCOc1ccccc1OCCN[C@H](C)Cc1ccc(OC)c(S(N)(=O)=O)c1 [Tamsulosin hydrochloride] the “combined upward orientation toward moving lines” value was -16.3. COc1ccc(-c2ccc3cc(C(=O)O)ccc3c2)cc1C12CC3CC(CC(C3)C1)C2 [Adapalene] was tested, and the “combined upward orientation toward moving lines” value was -8.09. In the case of CN/C(=N\CCSCc1nc[nH]c1C)NC#N [Cimetidine], the “combined upward orientation toward moving lines” value is reported as -0.665. For Clc1ccccc1C(c1ccccc1)(c1ccccc1)n1ccnc1 [Clotrimazole], the “combined upward orientation toward moving lines” value was -3.91. In the case of COc1cc2nc(N3CCN(C(=O)C4COc5ccccc5O4)CC3)nc(N)c2cc1OC (stereo not given) [Doxazosin mesylate], the “combined upward orientation toward moving lines” value is reported as -11.6. In the case of CCCCC(=O)N(Cc1ccc(-c2ccccc2-c2nnn[nH]2)cc1)[C@H](C(=O)O)C(C)C [Valsartan], the “combined upward orientation toward moving lines” value is reported as 2.9. With Cc1cccc(CN2CCN(C(c3ccccc3)c3ccc(Cl)cc3)CC2)c1 (stereo not given) [Meclizine dihydrochloride] the “combined upward orientation toward moving lines” value was -2.56. For Cc1c(-c2ccc(O)cc2)n(Cc2ccc(OCCN3CCCCCC3)cc2)c2ccc(O)cc12 [Bazedoxifene acetate], the “combined upward orientation toward moving lines” value was 1.97. In the case of C/C(O)=C(\C#N)C(=O)Nc1ccc(C(F)(F)F)cc1 [Teriflunomide], the “combined upward orientation toward moving lines” value is reported as -3.07. With CN(CCOc1ccc(NS(C)(=O)=O)cc1)CCc1ccc(NS(C)(=O)=O)cc1 [Dofetilide] the “combined upward orientation toward moving lines” value was -4.9. With CC#C[C@]1(O)CC[C@H]2[C@@H]3CCC4=CC(=O)CCC4=C3[C@@H](c3ccc(N(C)C)cc3)C[C@@]21C [Mifepristone] the “combined upward orientation toward moving lines” value was 2.94. With C=CC(=O)N1CCC[C@@H](n2nc(-c3ccc(Oc4ccccc4)cc3)c3c(N)ncnc32)C1 [Ibrutinib] the “combined upward orientation toward moving lines” value was -3.41. For CC1=Nc2ccc(Cl)cc2S(=O)(=O)N1 [Diazoxide], the “combined upward orientation toward moving lines” value was -1.53. With CCOC(=O)C1=C(COCCN)NC(C)=C(C(=O)OC)C1c1ccccc1Cl (stereo not given) [Amlodipine besylate] the “combined upward orientation toward moving lines” value was 0.386. O=C(O[C@@H]1C[C@@H]2C[C@H]3C[C@H](C1)N2CC3=O)c1c[nH]c2ccccc12 [Dolasetron mesylate] was tested, and the “combined upward orientation toward moving lines” value was -0.866. For CCOC(=O)[C@H](CCc1ccccc1)N[C@@H](C)C(=O)N1[C@H](C(=O)O)C[C@@H]2CCC[C@@H]21 [Ramipril], the “combined upward orientation toward moving lines” value was -5.05. C[C@H](Cc1cc2c(c(C(N)=O)c1)N(CCCO)CC2)NCCOc1ccccc1OCC(F)(F)F [Silodosin] was tested, and the “combined upward orientation toward moving lines” value was -4.66. For Cc1ccc(-c2cc(C(F)(F)F)nn2-c2ccc(S(N)(=O)=O)cc2)cc1 [Celecoxib], the “combined upward orientation toward moving lines” value was -15.8. NC(=O)N1c2ccccc2C=Cc2ccccc21 [Carbamazepine] was tested, and the “combined upward orientation toward moving lines” value was -1.82. For O=C1CCc2cc(OCCCCc3nnnn3C3CCCCC3)ccc2N1 [Cilostazol], the “combined upward orientation toward moving lines” value was -4.64. In the case of COc1cccc2c1C(=O)c1c(O)c3c(c(O)c1C2=O)C[C@@](O)(C(=O)CO)C[C@@H]3O[C@H]1C[C@H](N)[C@H](O)[C@H](C)O1 [Doxorubicin hydrochloride], the “combined upward orientation toward moving lines” value is reported as -1.38. For CCc1ccc(CCOc2ccc(CC3SC(=O)NC3=O)cc2)nc1 (stereo not given) [Pioglitazone hydrochloride], the “combined upward orientation toward moving lines” value was -3.8. CCC(=O)O[C@]1(C(=O)SCF)[C@H](C)C[C@H]2[C@@H]3C[C@H](F)C4=CC(=O)C=C[C@]4(C)[C@@]3(F)[C@@H](O)C[C@@]21C [Fluticasone propionate] was tested, and the “combined upward orientation toward moving lines” value was -9.35. OC(CNCC(O)C1CCc2cc(F)ccc2O1)C1CCc2cc(F)ccc2O1 (stereo not given) [Nebivolol hydrochloride] was tested, and the “combined upward orientation toward moving lines” value was -7.15. In the case of C#C[C@]1(O)CC[C@H]2[C@@H]3CCC4=CC(=O)CC[C@@H]4[C@H]3CC[C@@]21CC [Levonorgestrel], the “combined upward orientation toward moving lines” value is reported as 5.76. In the case of COc1cc2ncnc(Nc3ccc(F)c(Cl)c3)c2cc1OCCCN1CCOCC1 [Iressa], the “combined upward orientation toward moving lines” value is reported as -7.88. For CNC(=O)c1ccccc1Sc1ccc2c(/C=C/c3ccccn3)n[nH]c2c1 [Axitinib], the “combined upward orientation toward moving lines” value was 4.21.
